CHX counter – Cycloheximide Counterscreen for Small Molecule Inhibitors of Shiga Toxin; cell reporter, cycloheximide protein synthesis inhibition counterscreen; max response, %; 300,000 tested, 12% active; in the data active means max response mostly above about 13%, no sharp cut-off; inactive means mostly below about 14%; further: read at 38.3 µM for the half of the compounds with a filed dose
HCMV inh – qHTS Assay for inhibitors of the human cytomegalovirus (HCMV); HFF cells, HCMV-luciferase reporter, 72 h; hits give low values; activity change, negative = inhibition, % at 57.5 µM; 410,000 tested, 4.5% active; AID 1259415, 2018; in the data active means activity change below about -60%; inconclusive means no clear call, values can overlap the other calls; inactive means above about -39%
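Two compound doses tested in HFFs infected with HCMV-luciferase, MOI 1 PFU/cell, 72 h at 37C. Lysate luminescence read with OneGlo; data normalized against buffer-only and 10uM Salinomycin inhibitor controls.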
Shiga toxin inh – A qHTS for Small Molecule Inhibitors of Shiga Toxin; Vero cells, Shiga toxin protein synthesis inhibition reporter; AID 2315, 2010; 290,000 tested, 9.2% active; inhibition, % at 38.7 µM; in the data active means inhibition mostly above about 28%, no sharp cut-off; inactive means mostly below about 43%
Pf growth 48h – Primary qHTS for delayed death inhibitors of the malarial parasite plastid, 48 hour incubation. P. falciparum luciferase growth in erythrocytes, 48 h. Potency, µM (doses to about 28.7 µM), most hits filed as inhibitors. 310,000 tested, 5.9% active. AID 504832, 2011
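Here the parasites carry a stable luciferase gene and grow inside erythrocytes in Albumax-based RPMI medium with compound for one erythrocytic cycle. Activity is scored as loss of luminescent signal.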
Pf growth 96h – Primary qHTS for delayed death inhibitors of the malarial parasite plastid, 96 hour incubation; Potency, µM (titrated, usually from 28.7 µM), hits mostly inhibitors; AID 504834, 2011; P. falciparum luciferase reporter growth, 96 h; 320,000 tested, 6.9% active
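Erythrocytes infected with luciferase-expressing P. falciparum were dispensed at 2% hematocrit and 0.05% parasitemia (final), then incubated with compounds 96 hours at 37 C in 5% CO2. Luminescence after detection reagent addition reported growth.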
Of the large screens only hits and unclear results are named; the others gave an inactive call; ! = not confirmed by another sample. An excerpt weighted towards active compounds, which were near 20% of everything screened. Unless noted, the call rests on the fitted dose curve; in most records, active means well fitted inhibition curve with a large enough effect; inconclusive means small, poorly fitted or top-dose-only effect, or another doubt; inactive means no such curve, though single readings can be large or run the other way.

COc1ccc(C(=O)NC2CCSc3ccccc32)cc1S(=O)(=O)N1CCOCC1 (stereo not drawn)	Pf growth 48h 12µM, Pf growth 96h inconclusive (no result: CHX counter, Shiga toxin inh)
O=C(Cn1nc(-c2ccccc2)ccc1=O)NCc1ccc2c(c1)OCO2	Pf growth 96h 1.31µM
O=C(Nc1ccc(NC(=O)c2cccs2)cc1)c1ccc(Cl)cc1	none (no result: CHX counter, Shiga toxin inh, Pf growth 48h, Pf growth 96h)
CCOC(=O)[C@H]1[C@H]2COc3ccccc3[C@@H]2N2C(=O)c3cc(C)ccc3NC(=O)[C@@]12C	Pf growth 48h inconclusive, Pf growth 96h 13µM (no result: CHX counter, Shiga toxin inh)
COC(=O)c1cc(NC(=O)c2sc3ncn(Cc4cccc(F)c4)c(=O)c3c2C)cc(C(=O)OC)c1	none (no result: CHX counter, Shiga toxin inh, Pf growth 48h, Pf growth 96h)
COc1cccc(COC(=O)c2c(C)nn(-c3ccccc3)c2Cl)c1OC	Pf growth 96h inconclusive
CCCCNS(=O)(=O)c1ccc(C)c(-c2nnc3c4ccccc4c(C)nn23)c1	none (no result: CHX counter, Shiga toxin inh, Pf growth 48h, Pf growth 96h)
CCOc1ccccc1C(=O)Nc1cccc2cccnc12	CHX counter 20, HCMV inh inconclusive, Shiga toxin inh 19, Pf growth 48h inconclusive, Pf growth 96h inconclusive
O=C(Nc1ccc(Br)cc1)Nc1ccccc1F	CHX counter 49.8, Shiga toxin inh 107.2
C=CCN(CC=C)C(=O)Nc1cc(OC)ccc1OC	none
O=C(Nc1ccccc1F)Nc1cccc2ccc(O)cc12	CHX counter 46.2, Shiga toxin inh 102.0, Pf growth 48h inconclusive
CC(=O)c1cnc2c(-c3ccccc3)cnn2c1C	CHX counter 18.5
COC(=O)c1cccc(CN2C(=O)SC(Nc3ccc(Br)cc3)C2=O)c1 (stereo not drawn)	none (no result: CHX counter, Shiga toxin inh, Pf growth 48h, Pf growth 96h)
COc1ccccc1C(CNC(=O)c1ccc(NS(=O)(=O)c2ccc(F)c(C)c2)cc1)N1CCCC1 (stereo not drawn)	Pf growth 48h 9.3µM, Pf growth 96h 12µM (no result: CHX counter, Shiga toxin inh)
CCC(=O)Nc1nnc(-c2cccs2)s1	none
COc1cc(Cl)ccc1NC(=S)N(CCCN1CCOCC1)Cc1cn(C)c2ccccc12	HCMV inh -91.9, Pf growth 48h inconclusive
Cc1ccc2nc(NCc3ccccc3)[nH]c2c1	CHX counter 34, HCMV inh inconclusive, Shiga toxin inh 91, Pf growth 48h inconclusive, Pf growth 96h 1.2µM
CCOc1ccc(NC(=O)[C@@H]2CCCN2C(=O)c2cccs2)cc1S(=O)(=O)N1CCCCC1	Pf growth 48h inconclusive, Pf growth 96h 9.3µM (no result: CHX counter, Shiga toxin inh)
CC(C)(C)OC(=O)C[C@@H]1C/C=C\C[C@@H](CC(=O)NCCO)C(=O)N[C@H](Cc2ccccc2)COC1=O	none (no result: CHX counter, Shiga toxin inh, Pf growth 48h, Pf growth 96h)
CN(CCOc1ccccc1)CC(=O)Nc1cccc(C#N)c1	HCMV inh -65
O=C(Nc1ccc2cn[nH]c2c1)c1c(Cl)cccc1Cl	HCMV inh -94.3
CCOc1ccc(C)cc1-n1nc2ccccc2n1	CHX counter 20, Pf growth 96h inconclusive
COC(=O)c1ccc(COn2nnc3ccccc32)cc1	CHX counter 39, Shiga toxin inh 97
CCCOc1ccc(OC(=O)c2c(-c3ccccc3Cl)noc2C)cc1	none (no result: CHX counter, Shiga toxin inh, Pf growth 48h, Pf growth 96h)
COc1ccc(N=C2O/C(=C/c3sc(=S)n(CC4CCCO4)c3O)N=C2C#N)cc1 (stereo not drawn)	HCMV inh inconclusive, Pf growth 48h inconclusive, Pf growth 96h 15µM
NC(=S)Nc1nc2ccccc2[nH]c1=O	none (no result: Pf growth 96h)
O=C(CCSc1ccccc1)NC1CCCCCC1	CHX counter 33, HCMV inh inconclusive, Shiga toxin inh 98
CC1CC(=O)c2cnc(NCc3ccco3)nc2C1 (stereo not drawn)	CHX counter 16, Pf growth 96h inconclusive
N#CC1(c2ccc(NC(=O)c3ccccc3)cc2)CCCC1	CHX counter 47.3, Shiga toxin inh 134.7 (no result: HCMV inh)
CCOc1ccc(NC(=O)C(C)Sc2nc3ncccc3o2)cc1 (stereo not drawn)	none (no result: CHX counter, Shiga toxin inh, Pf growth 48h, Pf growth 96h)
COc1cccc(C2=NOC(C(=O)N3CCN(C(=O)c4ccco4)CC3)C2)c1 (stereo not drawn)	none
COc1ccc(N=Cc2c(O)n(Cc3ccccc3)c(=S)[nH]c2=O)c(OC)c1	CHX counter 16.5, Shiga toxin inh 29.2
COc1cccc(/C=C(\C#N)c2nc3ccccc3c(=O)[nH]2)c1OC	none (no result: CHX counter, Shiga toxin inh, Pf growth 48h, Pf growth 96h)
Cc1ccc(C)c(OCC(=O)Nc2ccccc2N2CCCC2)c1	Pf growth 48h inconclusive, Pf growth 96h inconclusive
O=C(O)c1cc(-c2ccccc2Cl)n[nH]1	none (no result: Pf growth 48h, Pf growth 96h)
Nc1nc(Nc2ccccc2)nc(N2CCCC2)c1[N+](=O)[O-]	CHX counter 39, Shiga toxin inh 58
CCC(C)NC(=O)CSc1nnc(-c2cc(OC)c(OC)c(OC)c2)c(-c2cc(OC)c(OC)c(OC)c2)n1 (stereo not drawn)	Pf growth 48h 10µM
Cc1nc(SCc2ccc(OCCC(C)C)cc2)n[nH]1	CHX counter 49, Shiga toxin inh 154
Clc1ccc(CN2CCCCCCC2)cc1Cl	none
COc1ccccc1Nc1nc(C)cs1	CHX counter 22!, Shiga toxin inh 85!, Pf growth 96h inconclusive
O=C(Nc1nnc(Cc2ccccc2)s1)C1CCN(C(=O)c2ccco2)CC1	none
CCCC(=O)Nc1cc(C(=O)O)ccc1Sc1ccc(C)cc1	none
COc1ccccc1NC(=S)NCCc1ccc(OC)c(OC)c1	HCMV inh inconclusive, Pf growth 48h 2.6µM, Pf growth 96h 4.7µM
COCCN(C(=S)Nc1ccc(OC)cc1)C1CCN(C(C)C)CC1	Pf growth 96h 11.7µM
NC(=O)CC(NC(=O)c1ccccc1)c1ccc(N2CCN(c3ccccc3)CC2)c([N+](=O)[O-])c1 (stereo not drawn)	HCMV inh -66, Pf growth 96h 15µM
CC(C)(C)OC(=O)C[C@@H]1C/C=C\C[C@H](CC(=O)N[C@H](CO)Cc2ccccc2)C(=O)N2CCC[C@H]2COC1=O	none (no result: CHX counter, Shiga toxin inh, Pf growth 48h, Pf growth 96h)
O=[N+]([O-])c1cccc(/C=C/c2nc(C=Nc3ccc4ccccc4c3)c(O)o2)c1	none
CCOC(=O)[C@]12Cc3c(cc(OC)c(OC)c3OC)[C@H]1N(CCC(=O)OC)C(=O)c1ccccc12	HCMV inh -108 (no result: CHX counter, Shiga toxin inh, Pf growth 48h, Pf growth 96h)
O=C(NCCc1ccc(Cl)cc1)c1ccc(Cn2c(=O)c3cccn3c3cccnc32)cc1	none (no result: CHX counter, Shiga toxin inh, Pf growth 48h, Pf growth 96h)
Cc1cc[n+](CC(=O)c2cccs2)cc1	none (no result: Pf growth 96h)
Fc1ccc(-c2nc3ccc(Br)cn3c2Cc2ccccc2)cc1	none (no result: CHX counter, Shiga toxin inh, Pf growth 48h, Pf growth 96h)

Assay outcomes as filed in PubChem.
